Experimental data reported in PubChem BioAssay AID1159580 (chemical genetic matrix, 2015).
The campaign covered roughly 5,500 compounds. About 2,000 (36%) were called active. About 18% were inconclusive and are not listed. Cut-off read from the data, not from the text of the source: active = normalized growth mostly below about 0.91 (no sharp cut-off); inconclusive = no clear call, values can overlap the other calls; inactive = mostly above about 0.92. The list shows a part of the results.

Assay: chemical genetic growth profiling, strain panel (AID 1159580);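 note: tested at 20 µM; growth read once vehicle control cultures reached saturation at 30 °C; 1 = growth at the plate median or of vehicle wells; lower values mean less growth of the strain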
Conditions: S. cerevisiae deletion strains, growth OD

Measured: normalized growth

CCN(CCCl)Cc1ccccc1Br
inactive: locus YAL040C, strain CLN3, active compounds read low 1.06 | locus YCL061C, strain MRC1 (second series), active compounds read low 0.994 | locus YDR363W, strain ESC2, active compounds read low 0.91 | locus YER002W, strain NOP16, active compounds read low 1.04 | locus YJR075W, strain HOC1, active compounds read low 0.994 | locus YNL153C, strain GIM3, active compounds read low 1.02 | locus YNL175C, strain NOP13, active compounds read low 1 | locus YNL197C, strain WHI3, active compounds read low 1.02 | locus YNL224C, strain SQS1, active compounds read low 0.995 | locus YNL322C, strain KRE1, active compounds read low 0.974 | locus YOR083W, strain WHI5 (second series), active compounds read low 0.968 | locus YPL241C, strain CIN2, active compounds read low 0.999
